Source: PMC12820563, “FoxP3 forms a head-to-head dimer in vivo and stabilizes its multimerization on adjacent microsatellites”
In all, about 16,000 sequences were measured (“rpm ratio (pull-down/input)”: median about 0.5, highest 2% from about 5.5 on). The full list was thinned out, with the highest values kept by preference.

biological target: T1, MBP-FoxP3dN (Mus musculus, UniProt Q99JB6 188-423); assay: PD-seq (MBP pull-down with sequencing); 20 mM Tris-HCl pH 7.5, 100 mM NaCl, 1.5 mM MgCl2, 0.4 uM protein, 0.1 uM dsDNA library, 30 min, room temperature, amylose pull-down; high values mean tight binding; settings: protein: recombinant; tags: His6-MBP; chain copies: 2; dsDNA, one strand shown
T1 sequence: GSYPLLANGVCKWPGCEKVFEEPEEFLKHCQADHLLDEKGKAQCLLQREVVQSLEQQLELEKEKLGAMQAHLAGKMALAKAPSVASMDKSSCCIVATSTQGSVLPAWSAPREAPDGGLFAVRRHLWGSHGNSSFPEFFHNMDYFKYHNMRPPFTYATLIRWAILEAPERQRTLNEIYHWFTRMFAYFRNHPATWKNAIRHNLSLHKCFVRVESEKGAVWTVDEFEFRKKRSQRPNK
Summary of the method: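 Binding is given as reads-per-million enrichment, pull-down over input, with replicates pooled. The bait was an N-terminus-lacking mouse FoxP3 or FoxP1 fragment with a His6-MBP tag, expressed in E. coli and used at 0.4 µM with 0.1 µM Klenow-filled degenerate double-stranded DNA library for 30 min at room temperature in Tris pH 7.5 buffer with NaCl and MgCl2. Amylose resin pull-down with three washes was followed by proteinase K release, PCR barcoding and Illumina sequencing.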

Sequence	binding signal
GATGATTGTTCTCCCAGCTGATGAATTTGCATGATCGAGTAAACAAATTTTCCTAATCTTTCTGTTCAAGCGCCATCTAC	1.63 RPM ratio (pull-down/input)
GATGATTGTTCTCCCAGCTGATGAATTGTAAAGATCGAGTAAACAAATTTTCCTAATCTTTCTGTTCAAGCGCCATCTAC	0.29 RPM ratio (pull-down/input)
GATGATTGTTCTCCCAGCTGATGAATTGAATTGATCGAGTAAACAAATTTTCCTAATCTTTCTGTTCAAGCGCCATCTAC	0.917 RPM ratio (pull-down/input)
GATGATTGTTCTCCCAGCTGATGAATTTATTTTGTCGAGTAAACAAATTTTCCTAATCTTTCTGTTCAAGCGCCATCTAC	5.94 RPM ratio (pull-down/input)
GATGATTGTTCTCCCAGCTGATGAATTAAATGCATCGAGTAAACAAATTTTCCTAATCTTTCTGTTCAAGCGCCATCTAC	2.36 RPM ratio (pull-down/input)
GATGATTGTTCTCCCAGCTGATGAATTATGATTGTCGAGTAAACAAATTTTCCTAATCTTTCTGTTCAAGCGCCATCTAC	4.27 RPM ratio (pull-down/input)
GATGATTGTTCTCCCAGCTGATGAATTTTTTGTCTCGAGTAAACAAATTTTCCTAATCTTTCTGTTCAAGCGCCATCTAC	0.367 RPM ratio (pull-down/input)
GATGATTGTTCTCCCAGCTGATGAATTCACTCAATCGAGTAAACAAATTTTCCTAATCTTTCTGTTCAAGCGCCATCTAC	0.294 RPM ratio (pull-down/input)
GATGATTGTTCTCCCAGCTGATGAATTGTGAATGTCGAGTAAACAAATTTTCCTAATCTTTCTGTTCAAGCGCCATCTAC	1.32 RPM ratio (pull-down/input)
GATGATTGTTCTCCCAGCTGATGAATTCTGCCATTCGAGTAAACAAATTTTCCTAATCTTTCTGTTCAAGCGCCATCTAC	4.97 RPM ratio (pull-down/input)
GATGATTGTTCTCCCAGCTGATGAATTCGCTGCATCGAGTAAACAAATTTTCCTAATCTTTCTGTTCAAGCGCCATCTAC	1.02 RPM ratio (pull-down/input)
GATGATTGTTCTCCCAGCTGATGAATTAGTTCTGTCGAGTAAACAAATTTTCCTAATCTTTCTGTTCAAGCGCCATCTAC	0.398 RPM ratio (pull-down/input)
GATGATTGTTCTCCCAGCTGATGAATTGTGCATGTCGAGTAAACAAATTTTCCTAATCTTTCTGTTCAAGCGCCATCTAC	7.05 RPM ratio (pull-down/input)
GATGATTGTTCTCCCAGCTGATGAATTTAGCTGTTCGAGTAAACAAATTTTCCTAATCTTTCTGTTCAAGCGCCATCTAC	1.7 RPM ratio (pull-down/input)
GATGATTGTTCTCCCAGCTGATGAATTGATCTTGTCGAGTAAACAAATTTTCCTAATCTTTCTGTTCAAGCGCCATCTAC	0.293 RPM ratio (pull-down/input)
GATGATTGTTCTCCCAGCTGATGAATTGGGGGCATCGAGTAAACAAATTTTCCTAATCTTTCTGTTCAAGCGCCATCTAC	0.87 RPM ratio (pull-down/input)
GATGATTGTTCTCCCAGCTGATGAATTTCGCCATTCGAGTAAACAAATTTTCCTAATCTTTCTGTTCAAGCGCCATCTAC	5.04 RPM ratio (pull-down/input)
GATGATTGTTCTCCCAGCTGATGAATTGAACGGGTCGAGTAAACAAATTTTCCTAATCTTTCTGTTCAAGCGCCATCTAC	0.23 RPM ratio (pull-down/input)
GATGATTGTTCTCCCAGCTGATGAATTAAGGGAGTCGAGTAAACAAATTTTCCTAATCTTTCTGTTCAAGCGCCATCTAC	0.249 RPM ratio (pull-down/input)
GATGATTGTTCTCCCAGCTGATGAATTTTGCCCTTCGAGTAAACAAATTTTCCTAATCTTTCTGTTCAAGCGCCATCTAC	1.57 RPM ratio (pull-down/input)
GATGATTGTTCTCCCAGCTGATGAATTATGCAGCTCGAGTAAACAAATTTTCCTAATCTTTCTGTTCAAGCGCCATCTAC	3.11 RPM ratio (pull-down/input)

Sequence	binding signal
GATGATTGTTCTCCCAGCTGATGAATTAATGAATTCGAGTAAACAAATTTTCCTAATCTTTCTGTTCAAGCGCCATCTAC	0.682 RPM ratio (pull-down/input)
GATGATTGTTCTCCCAGCTGATGAATTATGTTTATCGAGTAAACAAATTTTCCTAATCTTTCTGTTCAAGCGCCATCTAC	8.36 RPM ratio (pull-down/input)
GATGATTGTTCTCCCAGCTGATGAATTAGTGTTGTCGAGTAAACAAATTTTCCTAATCTTTCTGTTCAAGCGCCATCTAC	3.93 RPM ratio (pull-down/input)
GATGATTGTTCTCCCAGCTGATGAATTACCCAACTCGAGTAAACAAATTTTCCTAATCTTTCTGTTCAAGCGCCATCTAC	0.253 RPM ratio (pull-down/input)
GATGATTGTTCTCCCAGCTGATGAATTATCAGCCTCGAGTAAACAAATTTTCCTAATCTTTCTGTTCAAGCGCCATCTAC	0.468 RPM ratio (pull-down/input)
GATGATTGTTCTCCCAGCTGATGAATTTGCGTGTTCGAGTAAACAAATTTTCCTAATCTTTCTGTTCAAGCGCCATCTAC	3.79 RPM ratio (pull-down/input)
GATGATTGTTCTCCCAGCTGATGAATTGTTTACTTCGAGTAAACAAATTTTCCTAATCTTTCTGTTCAAGCGCCATCTAC	7.35 RPM ratio (pull-down/input)
GATGATTGTTCTCCCAGCTGATGAATTTGCTTTGTCGAGTAAACAAATTTTCCTAATCTTTCTGTTCAAGCGCCATCTAC	6.34 RPM ratio (pull-down/input)
GATGATTGTTCTCCCAGCTGATGAATTTGTAAAATCGAGTAAACAAATTTTCCTAATCTTTCTGTTCAAGCGCCATCTAC	0.357 RPM ratio (pull-down/input)
GATGATTGTTCTCCCAGCTGATGAATTGAATGATTCGAGTAAACAAATTTTCCTAATCTTTCTGTTCAAGCGCCATCTAC	0.737 RPM ratio (pull-down/input)
GATGATTGTTCTCCCAGCTGATGAATTTTGTACGTCGAGTAAACAAATTTTCCTAATCTTTCTGTTCAAGCGCCATCTAC	1.18 RPM ratio (pull-down/input)
GATGATTGTTCTCCCAGCTGATGAATTAGTACAGTCGAGTAAACAAATTTTCCTAATCTTTCTGTTCAAGCGCCATCTAC	0.484 RPM ratio (pull-down/input)
GATGATTGTTCTCCCAGCTGATGAATTTTGCCTGTCGAGTAAACAAATTTTCCTAATCTTTCTGTTCAAGCGCCATCTAC	5.62 RPM ratio (pull-down/input)
GATGATTGTTCTCCCAGCTGATGAATTGTAAGTGTCGAGTAAACAAATTTTCCTAATCTTTCTGTTCAAGCGCCATCTAC	0.84 RPM ratio (pull-down/input)
GATGATTGTTCTCCCAGCTGATGAATTTGCATCATCGAGTAAACAAATTTTCCTAATCTTTCTGTTCAAGCGCCATCTAC	6.33 RPM ratio (pull-down/input)
GATGATTGTTCTCCCAGCTGATGAATTTGTATTGTCGAGTAAACAAATTTTCCTAATCTTTCTGTTCAAGCGCCATCTAC	6.39 RPM ratio (pull-down/input)
GATGATTGTTCTCCCAGCTGATGAATTAGGACGCTCGAGTAAACAAATTTTCCTAATCTTTCTGTTCAAGCGCCATCTAC	0.484 RPM ratio (pull-down/input)
GATGATTGTTCTCCCAGCTGATGAATTAGCTGATTCGAGTAAACAAATTTTCCTAATCTTTCTGTTCAAGCGCCATCTAC	1.17 RPM ratio (pull-down/input)
GATGATTGTTCTCCCAGCTGATGAATTTGCCGCATCGAGTAAACAAATTTTCCTAATCTTTCTGTTCAAGCGCCATCTAC	1.35 RPM ratio (pull-down/input)
GATGATTGTTCTCCCAGCTGATGAATTGTGATGATCGAGTAAACAAATTTTCCTAATCTTTCTGTTCAAGCGCCATCTAC	2.48 RPM ratio (pull-down/input)
GATGATTGTTCTCCCAGCTGATGAATTGTGTTTATCGAGTAAACAAATTTTCCTAATCTTTCTGTTCAAGCGCCATCTAC	8.53 RPM ratio (pull-down/input)

Sequence	binding signal
GATGATTGTTCTCCCAGCTGATGAATTCTGATGCTCGAGTAAACAAATTTTCCTAATCTTTCTGTTCAAGCGCCATCTAC	1.09 RPM ratio (pull-down/input)
GATGATTGTTCTCCCAGCTGATGAATTTCGTGAATCGAGTAAACAAATTTTCCTAATCTTTCTGTTCAAGCGCCATCTAC	0.281 RPM ratio (pull-down/input)
GATGATTGTTCTCCCAGCTGATGAATTTATTGTATCGAGTAAACAAATTTTCCTAATCTTTCTGTTCAAGCGCCATCTAC	5.25 RPM ratio (pull-down/input)
GATGATTGTTCTCCCAGCTGATGAATTGTCCTCCTCGAGTAAACAAATTTTCCTAATCTTTCTGTTCAAGCGCCATCTAC	0.37 RPM ratio (pull-down/input)
GATGATTGTTCTCCCAGCTGATGAATTCTTCGACTCGAGTAAACAAATTTTCCTAATCTTTCTGTTCAAGCGCCATCTAC	0.239 RPM ratio (pull-down/input)
GATGATTGTTCTCCCAGCTGATGAATTTAGTTTCTCGAGTAAACAAATTTTCCTAATCTTTCTGTTCAAGCGCCATCTAC	2.13 RPM ratio (pull-down/input)
GATGATTGTTCTCCCAGCTGATGAATTGCCTGTGTCGAGTAAACAAATTTTCCTAATCTTTCTGTTCAAGCGCCATCTAC	0.881 RPM ratio (pull-down/input)
GATGATTGTTCTCCCAGCTGATGAATTAGTCGAGTCGAGTAAACAAATTTTCCTAATCTTTCTGTTCAAGCGCCATCTAC	0.367 RPM ratio (pull-down/input)
GATGATTGTTCTCCCAGCTGATGAATTGAATCACTCGAGTAAACAAATTTTCCTAATCTTTCTGTTCAAGCGCCATCTAC	0.551 RPM ratio (pull-down/input)
GATGATTGTTCTCCCAGCTGATGAATTTGTCGTGTCGAGTAAACAAATTTTCCTAATCTTTCTGTTCAAGCGCCATCTAC	5.6 RPM ratio (pull-down/input)
GATGATTGTTCTCCCAGCTGATGAATTAAGCCGATCGAGTAAACAAATTTTCCTAATCTTTCTGTTCAAGCGCCATCTAC	0.427 RPM ratio (pull-down/input)
GATGATTGTTCTCCCAGCTGATGAATTCACGTGTTCGAGTAAACAAATTTTCCTAATCTTTCTGTTCAAGCGCCATCTAC	0.58 RPM ratio (pull-down/input)
GATGATTGTTCTCCCAGCTGATGAATTTGTTTGATCGAGTAAACAAATTTTCCTAATCTTTCTGTTCAAGCGCCATCTAC	5.99 RPM ratio (pull-down/input)
GATGATTGTTCTCCCAGCTGATGAATTCTTCGATTCGAGTAAACAAATTTTCCTAATCTTTCTGTTCAAGCGCCATCTAC	0.253 RPM ratio (pull-down/input)
GATGATTGTTCTCCCAGCTGATGAATTCCGGCATTCGAGTAAACAAATTTTCCTAATCTTTCTGTTCAAGCGCCATCTAC	4.43 RPM ratio (pull-down/input)
GATGATTGTTCTCCCAGCTGATGAATTCTGTCATTCGAGTAAACAAATTTTCCTAATCTTTCTGTTCAAGCGCCATCTAC	4.31 RPM ratio (pull-down/input)
GATGATTGTTCTCCCAGCTGATGAATTAGTCCGCTCGAGTAAACAAATTTTCCTAATCTTTCTGTTCAAGCGCCATCTAC	0.349 RPM ratio (pull-down/input)
GATGATTGTTCTCCCAGCTGATGAATTAGAATAGTCGAGTAAACAAATTTTCCTAATCTTTCTGTTCAAGCGCCATCTAC	0.342 RPM ratio (pull-down/input)
GATGATTGTTCTCCCAGCTGATGAATTCGAGTTATCGAGTAAACAAATTTTCCTAATCTTTCTGTTCAAGCGCCATCTAC	0.746 RPM ratio (pull-down/input)
GATGATTGTTCTCCCAGCTGATGAATTTCATAGTTCGAGTAAACAAATTTTCCTAATCTTTCTGTTCAAGCGCCATCTAC	0.583 RPM ratio (pull-down/input)
GATGATTGTTCTCCCAGCTGATGAATTCGAGACATCGAGTAAACAAATTTTCCTAATCTTTCTGTTCAAGCGCCATCTAC	0.446 RPM ratio (pull-down/input)
